A number with no mark means an inactive call. No stated cut-off is given here; in the data, active means inhibition score above about 11; inactive means the rest.
test: S. cerevisiae short- and long-term growth effects – BY4741, OD595, 24 h, dose response (AID 489042); conditions: flow cytometer event count, 7 d (AID 449753), hits give high values

SMILES	inhibition score
COc1ccc2nc3ccccc3nc2c1NC(=O)c1ccccc1Cl	0
c1ccc2nc3ccccc3nc2c1	0
Cc1cccc2nc3ccccc3nc12	0
CC(C)(C)Nc1ncnc2c1cnn2-c1ccccc1	0
NC(=O)CSc1nnc(-c2ccc([N+](=O)[O-])cc2)o1	0
Cc1cc(C)cc(NC(=O)CN2CCN(c3ccccn3)CC2)c1	0
CCN(CC)C(=O)c1ccc2nc3ccccc3nc2c1	0
CSc1nnc2c3cc(F)ccc3n(C)c2n1	0
CCC(=Nc1ccccc1O)C1=C(O)CC(c2ccccc2)CC1=O (stereo not given)	0
CC(C)(C)n1nc(-c2ccc(Cl)cc2)c2c(N)ncnc21	0
O=C(O)c1cnc2ccccc2n1	0
CCc1nc(NC(C)(C)C)c2cnn(-c3ccccc3)c2n1	0
COc1ccc2nc3ccccc3nc2c1N	0
CCn1c2ccccc2c2n[nH]c(=S)nc21	0
CC(=O)Nc1ccc2nc3ccccc3nc2c1	0
COc1ccc2c3c(cccc13)N(C)N=C2C	0
COC(=O)c1cccc2nc3c(C(C)O)cccc3nc12 (stereo not given)	0
CCN(CC)c1ccc2nc3ccc(N)cc3[n+](-c3ccccc3)c2c1	0
C/C(=N\Nc1ncnc2sc(C)c(C)c12)c1ccccn1	10
COc1ccc2cc(C3CC(c4ccco4)=NN3S(=O)(=O)c3ccccc3)c(Cl)nc2c1 (stereo not given)	0
